Values joined by “and” are separate entries in the source; they are usually repeats but may differ in a detail not shown here. Equal entries are not always repeated. About 83,000 compounds went through this panel and 20% of them were active in at least one assay; those are over-represented in the sample as a whole.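 Single-dose data. Exposure time 48 hours. Values below 10 considered active.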 A number with no mark means an inactive call. Active and inactive are the calls of the source.

Among the test systems are DU-145 prostate; K-562 leukemia; MALME-3M melanoma; MDA-MB-231 breast; RXF 393 renal; SF-268 CNS; SF-295 CNS; SF-539 CNS; UACC-257 melanoma; M14 melanoma; HCT-15 colon; HT29 colon; SNB-75 CNS; SNB-19 CNS; U251 CNS; PC-3 prostate; SK-MEL-5 melanoma; UACC-62 melanoma; LOX IMVI melanoma; SK-MEL-28 melanoma.
What all share (experiment): NCI-60 one-dose screen, 48 h (100 = growth as untreated, 0 = no growth, -100 = all killed)
Holding throughout (conditions): 10 µM unless noted

Turning to `COc1ccc2c(c1)C(Sc1ccc(Cl)cc1)c1c(nc(N)c(C#N)c1N)O2` (stereo not given), the growth with DU-145 prostate is 86%; in the experiment on K-562 leukemia, 47.6%; in the experiment with MALME-3M melanoma it was 82.2%; in the experiment with MDA-MB-231 breast, 56.4%; in the experiment on RXF 393 renal, 56.4%; in the experiment on SF-268 CNS, 46%. Moreover, the growth in the experiment on SF-295 CNS was 55.7%; with SF-539 CNS it was 61.8%; in the experiment on UACC-257 melanoma, 104%; in the experiment on M14 melanoma, 66.4%; with HCT-15 colon, 58.9%; in the experiment on HT29 colon, 75.2%. Besides, the growth was 36.9% in the experiment with SNB-75 CNS; 65.1% in the experiment on SNB-19 CNS; 51.9% in the experiment with U251 CNS; 20% in the experiment on PC-3 prostate; 36.5% with SK-MEL-5 melanoma; 64.3% in the experiment on UACC-62 melanoma. The figures for the growth in the experiment on LOX IMVI melanoma and in the experiment with SK-MEL-28 melanoma were -2.6% (active) and 99.8%, respectively.
With `Cc1ccc(C(=O)C[n+]2cccc3c4ccccc4ccc32)cc1`, the growth with DU-145 prostate was 35.7%; in the experiment with K-562 leukemia, 8.04% (active); with MALME-3M melanoma it was 10.4%; in the experiment with MDA-MB-231 breast it was 24.2%; with RXF 393 renal, 5.94% (active); in the experiment with SF-268 CNS it was 42.8%. Further, the growth in the experiment with SF-295 CNS is 23.4%; in the experiment on SF-539 CNS, 25.5%; in the experiment with UACC-257 melanoma it was 5.16% (active); in the experiment on M14 melanoma it was 17.6%; in the experiment on HCT-15 colon, 56.8%; in the experiment on HT29 colon it was 12.5%. The growth in the experiment on SNB-75 CNS is 43%; in the experiment on SNB-19 CNS it was 25.9%; in the experiment with U251 CNS it was 17.8%; with PC-3 prostate, 18.7%; in the experiment with SK-MEL-5 melanoma, -88.8% (active); with UACC-62 melanoma, 32.2%. Besides, the results for the growth in the experiment with LOX IMVI melanoma and in the experiment on SK-MEL-28 melanoma were -24.2% (active) and 44.5%, respectively.
Take `C/C(=N\Nc1ccc(C(=O)O)cc1)c1cnn(-c2cc(=O)[nH]c3ccc(C)cc23)c1C`: the growth is 107% in the experiment on DU-145 prostate; 101% with K-562 leukemia; 83.3% with MALME-3M melanoma; 91.1% with MDA-MB-231 breast; 93.7% with RXF 393 renal; 97.2% in the experiment with SF-268 CNS. The growth is 95.5% with SF-295 CNS; 101% in the experiment on SF-539 CNS; 106% in the experiment with UACC-257 melanoma; 96.3% with M14 melanoma; 97.4% in the experiment on HCT-15 colon; 100% in the experiment with HT29 colon. Further, the growth with SNB-75 CNS was 91.9%; with SNB-19 CNS, 97.5%; in the experiment with U251 CNS, 102%; in the experiment with PC-3 prostate it was 88.8%; with SK-MEL-5 melanoma it was 97.9%; in the experiment on UACC-62 melanoma, 91.5%. For the same compound, the growth in the experiment with LOX IMVI melanoma was 94.9%; in the experiment on SK-MEL-28 melanoma, 107%.
Consider `COc1cc(C=O)ccc1Oc1nc(Nc2ccc(F)cc2)nc(N(C)C)n1`, for which the growth in the experiment on DU-145 prostate was 90% and 72.7%; with K-562 leukemia, 55.6% and 35.2%; in the experiment with MALME-3M melanoma, 75.8% and 82.1%; in the experiment on MDA-MB-231 breast, 90.1% and 76.2%; in the experiment with RXF 393 renal, 91.9% and 64.9%; with SF-268 CNS it was 73.2% and 66.9%. Further, the growth with SF-295 CNS was 65.5% and 82.7%; in the experiment with SF-539 CNS, 92.9% and 42.8%; in the experiment on UACC-257 melanoma it was 57.7% and 102%; in the experiment on M14 melanoma, 93.4% and 65.3%; with HCT-15 colon, 88.4% and 18.6%; with HT29 colon, 105% and 69.2%. For the same compound, the growth with SNB-75 CNS is 47.7% and 58.3%; in the experiment on SNB-19 CNS, 87.6% and 68.2%; in the experiment on U251 CNS it was 85% and 36.5%; with PC-3 prostate, 90.3% and 61.7%; with SK-MEL-5 melanoma, 32.3% and 76.3%; in the experiment on UACC-62 melanoma it was 63% and 85.7%. Further, the growth with LOX IMVI melanoma is 54.3%; in the experiment with SK-MEL-28 melanoma it was 99.9% and 84.4%.
Regarding `O=C1Nc2ccccc2/C1=C\c1ccc(OCC(=O)c2ccc(Br)cc2)cc1`, the growth in the experiment with DU-145 prostate is 85.6%; in the experiment with K-562 leukemia, 27.8%; in the experiment on MALME-3M melanoma it was 81%; in the experiment on MDA-MB-231 breast it was 82.2%; with RXF 393 renal, 67.6%; in the experiment on SF-268 CNS, 86.9%. The growth was 58.6% in the experiment with SF-295 CNS; 81.5% in the experiment on SF-539 CNS; 73.6% in the experiment on UACC-257 melanoma; 73.1% in the experiment with M14 melanoma; 45.4% with HCT-15 colon; 82.7% in the experiment with HT29 colon. In addition, the growth in the experiment on SNB-75 CNS was 79.6%; in the experiment on SNB-19 CNS, 79.6%; with U251 CNS, 71.5%; in the experiment with PC-3 prostate it was 62.4%; with SK-MEL-5 melanoma, 28.9%; in the experiment on UACC-62 melanoma, 52.6%. The growth was 28.9% in the experiment on LOX IMVI melanoma and 80.2% with SK-MEL-28 melanoma.
Regarding `O=C(CSc1nc2sc3c(c2c(=O)n1-c1ccc(Cl)cc1)CCCC3)NNC(=O)c1ccc(F)cc1`, the growth was 109% in the experiment with DU-145 prostate; 72.3% with K-562 leukemia; 80.5% in the experiment with MALME-3M melanoma; 28.8% in the experiment on MDA-MB-231 breast; 89.7% in the experiment on RXF 393 renal; 95.9% with SF-268 CNS. Further, the growth with SF-295 CNS was 90.4%; in the experiment on SF-539 CNS, -28.4% (active); with UACC-257 melanoma, 106%; in the experiment with M14 melanoma it was 80.6%; in the experiment on HCT-15 colon it was 91.8%; with HT29 colon, 107%. For the same compound, the growth in the experiment on SNB-75 CNS is 76%; in the experiment with SNB-19 CNS, 32%; with U251 CNS, 37.8%; in the experiment on PC-3 prostate, 81.9%; with SK-MEL-5 melanoma, 66.9%; with UACC-62 melanoma, 41.1%. The growth in the experiment with LOX IMVI melanoma is 64.2%; in the experiment with SK-MEL-28 melanoma, 87%.

For the origin of these results see PubChem BioAssay (NCI).
